Pf Dd2 growth: blocks growth of Plasmodium falciparum Dd2 parasites | P. falciparum Dd2 growth, SYBR Green, 72 h; active compounds read low | activity change, % at 10 µM | actives 2.3% (n = 94,000); in the data active = activity change below about -80%; inconclusive = no clear call, values can overlap the other calls
C diff HTS: inhibitors of Clostridium difficile growth; Clostridium difficile clinical isolate growth, OD600, 24 h; active compounds read low; growth activity, negative = inhibition, % at 16 µg/mL (by protocol); actives 0.25% (n = 86,000);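 active = mean growth activity at or below -80% and every replicate also at or below -80%; inconclusive = mean at or below -80% but some replicate above -80%; inactive = mean growth activity above -80%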;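 also: 0% = DMSO wells and -100% = levofloxacin 16 µg/mL wells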
T cruzi growth-1: inhibitors of T. cruzi proliferation. T. cruzi beta-gal in NIH3T3, GalScreen luminescence, 90 h. actives 5.9% (n = 77,000). inhibition, % at 8.34 µM;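 active = mean inhibition above about 93%, with at least 55% of replicates each passing it, limit read from the data, passing the limit was not always enough; inconclusive = only one of those two conditions holds; inactive = neither condition holds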
T cruzi growth-2: blocks T. cruzi growth in NIH3T3 host cells | shares compounds with T cruzi growth-1 | inhibition, % at 8.35 µM | T. cruzi beta-gal in NIH3T3, GalScreen luminescence, 90 h | actives 72% (n = 5,600);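 active = mean replicate inhibition above about 95% and at least 55% of replicates individually reaching it, limit read from the data; inconclusive = only one of the two criteria is met; inactive = neither criterion is met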
T cruzi growth-3: Trypanosoma cruzi proliferation inhibition. T. cruzi beta-gal in NIH3T3, GalScreen luminescence, 90 h. inhibition, % at 2.09 µM. actives 21% (n = 5,600). shares compounds with T cruzi growth-1;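 active = mean inhibition above about 95%, with at least 55% of replicates also reaching it, limit read from the data; inconclusive = meets just one of the two conditions; inactive = meets neither condition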;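 also: plate controls were neutral control median for no effect and positive control median for full effect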
NIH3T3 tox: NIH/3T3 (mouse) viability loss; shares compounds with T cruzi growth-1; actives 14% (n = 5,600); cytotoxicity (signal decrease), % at 8.35 µM; NIH/3T3 viability, CellTiter-Glo ATP luminescence, 90 h;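 active = mean signal decrease across replicates above about 35% based on untreated-well scatter, with enough replicates individually passing, limit read from the data; inconclusive = no rule stated though some were filed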;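 also: 0% = median of neutral control wells and 100% = median of positive control wells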
NIH3T3 tox 2: cytotoxicity in mouse NIH/3T3 fibroblasts | shares compounds with T cruzi growth-1 | NIH/3T3 viability, CellTiter-Glo ATP luminescence, 90 h | inhibition, % at 24.9 µM | actives 56% (n = 5,600) | AID 651744;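 active = mean loss of cell viability signal at or above a set limit, and enough replicates individually reaching it; inconclusive = meets only the mean limit or only the replicate share; inactive = meets neither condition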;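 also: 0% = median of neutral control wells and 100% = median of positive control wells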
Active calls of the source: *; ? = inconclusive; . = no result shown. This is a sample that favours compounds with a hit; in the whole collection about 6.7% have one here.

SMILES | Pf Dd2 growth | C diff HTS | T cruzi growth-1 | T cruzi growth-2 | T cruzi growth-3 | NIH3T3 tox | NIH3T3 tox 2
COc1ccc(NC(=O)Nc2ccc3c(c2)C(=O)N([C@H](C)CO)C[C@H](C)[C@@H](CN(C)C(=O)Nc2ccc4c(c2)OCO4)OCCCC[C@H](C)O3)cc1 | -25.1 | -6.4 | 43.4 | . | . | . | .
CCCN(C)C[C@@H]1Oc2cc(C#Cc3cccc(F)c3)ccc2S(=O)(=O)N([C@@H](C)CO)C[C@@H]1C | . | 10.0 | 111.2* | 113.1* | 61.1 | 7.3 | 102.5*
C[C@@H]1CN([C@@H](C)CO)C(=O)c2cc(C3=CCCC3)cnc2O[C@@H]1CN(C)C(=O)Nc1ccc(C(F)(F)F)cc1 | -29.5 | 31.9 | ? | 108.4* | 88.2 | ? | 104.2*
O=C(C[C@@H]1C[C@H]2c3cc(NC(=O)C4CCOCC4)ccc3O[C@H]2[C@H](CO)O1)NCc1ccc(Oc2ccccc2)cc1 | -67.7 | . | 142.0* | -3.1 | 7.4 | 2.3 | -6.0
COc1ccc(CN(C)C[C@H]2Oc3ccc(NS(=O)(=O)c4cccs4)cc3CC(=O)N([C@H](C)CO)C[C@@H]2C)cc1 | -7.0 | -5.2 | . | . | . | . | .
CCC(=O)N1CCC2(CC1)CN(C(=O)c1ccccn1)[C@H](CO)c1c2c2ccc(OC)cc2n1C | 44.3 | -4.0 | . | . | . | . | .
COc1ccc2c3c([nH]c2c1)[C@@H](CO)N(C(=O)C1CC1)CC31CN(S(C)(=O)=O)C1 | 5.9 | 5.8 | . | . | . | . | .
O=C(c1ccccc1)N1CC(=O)N2[C@H](CO)[C@H](c3ccc(C#CC4CC4)cc3)[C@@H]2C1 | 18.4 | 4.8 | . | . | . | . | .
Cc1ccccc1-c1ccc([C@H]2[C@H](CO)N3CCCCN(C(=O)c4cccnc4)C[C@@H]23)cc1 | -19.3 | -7.9 | 93.4 | . | . | . | .
CC(=O)N1CCCCN2[C@@H](CO)[C@@H](c3ccc(-c4ccccc4)cc3)[C@@H]2C1 | -5.6 | -14.0 | 84.7 | . | . | . | .
C[C@@H]1CN([C@@H](C)CO)S(=O)(=O)c2ccc(C3=CCCCC3)cc2O[C@@H]1CN(C)Cc1ccccc1 | -70.9 | . | 122.3* | 99.9* | 117.0* | 27.0 | 105.6*
C[C@@H]1CCCCO[C@H](CN(C)Cc2ccccc2)[C@@H](C)CN([C@@H](C)CO)C(=O)c2cc(NC(=O)c3ccncc3)ccc2O1 | -12.7 | -1.8 | 97.7* | 15.7 | -36.0 | -17.8 | -25.2
COc1ccc(NC(=O)Nc2ccc3c(c2)C(=O)N([C@H](C)CO)C[C@H](C)[C@H](CN(C)S(=O)(=O)c2cccs2)OCCCC[C@H](C)O3)cc1 | -26.5 | -5.4 | 102.8* | 107.3* | 38.1 | 6.0 | 29.8*
CCC(=O)N1CC2(CN(C(=O)CN3CCOCC3)C2)c2c([nH]c3cc(OC)ccc23)[C@H]1CO | 2.1 | 5.5 | . | . | . | . | .
C[C@@H]1CN([C@H](C)CO)C(=O)c2cc(NS(C)(=O)=O)ccc2O[C@@H]1CN(C)Cc1ccccc1 | 19.2 | -2.3 | 17.5 | . | . | . | .
C[C@@H]1CN([C@H](C)CO)S(=O)(=O)c2ccc(C#Cc3cccc(F)c3)cc2O[C@H]1CN(C)S(=O)(=O)c1cn(C)cn1 | -69.1 | -3.2 | -11.5 | . | . | . | .
C[C@H](CO)N1C[C@H](C)[C@@H](CN(C)S(=O)(=O)c2ccc(F)cc2)OCCCC[C@H](C)Oc2ccc(NS(=O)(=O)c3ccc(Cl)cc3)cc2C1=O | -43.4 | -8.4 | 99.6* | ? | ? | 48.5* | 27.4*
C[C@H](CO)N1C[C@H](C)[C@H](CN(C)Cc2ccc(C(=O)O)cc2)Oc2ccc(NC(=O)C3CC3)cc2C1=O | 12.5 | 2.0 | -19.4 | . | . | . | .
COc1ccc(NC(=O)N(C)C[C@H]2OCCCC[C@H](C)Oc3ccc(N(C)C)cc3C(=O)N([C@H](C)CO)C[C@@H]2C)cc1 | -32.6 | -0.5 | 99.7* | 59.8 | 6.6 | 3.6 | -8.3
C[C@@H]1CN([C@H](C)CO)C(=O)Cc2cc(NC(=O)C3CCCCC3)ccc2O[C@H]1CN(C)Cc1ccc(C(=O)Nc2ccccc2N)cc1 | -57.3 | -1.4 | . | . | . | . | .
CC(C)C#Cc1ccc2c(c1)O[C@H](CN(C)C(=O)Nc1ccccc1)[C@H](C)CN([C@H](C)CO)S2(=O)=O | -31.5 | 9.6 | . | . | . | . | .
CCC(=O)N1CC[C@@H]2[C@H]1c1cc(C#Cc3ccccc3F)ccc1N[C@@H]2CO | -26.3 | -6.4 | 68.2 | . | . | . | .
COc1ccc2c3c(n(C)c2c1)[C@H](CO)N(Cc1ccccc1OC)CC31CN(CC2CC2)C1 | -49.0 | 10.6 | . | . | . | . | .

Bioassay records as filed in PubChem.
